# Test results: article PMC4336329 (PLoS ONE, 2015)
# Hit rate of the full screen: of about 310,000 compounds, about 14,000 (4.5%) showed an effect of 50% or more. Effects have a minus sign here. Many of the other results were omitted from the sample, so strong results are more common in it than they were.
# Target: human ether-à-go-go-related gene (hERG) potassium channel (human, UniProt Q12809)
# Assay: primary screen, population patch clamp on CHO cells stably expressing hERG; higher = less effect of the substance
# 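Also: peak tail current of the secondary pulse compared with the same well before compound.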
# human ether-à-go-go-related gene (hERG) potassium channel, sequence (Q12809 whole entry, looked up): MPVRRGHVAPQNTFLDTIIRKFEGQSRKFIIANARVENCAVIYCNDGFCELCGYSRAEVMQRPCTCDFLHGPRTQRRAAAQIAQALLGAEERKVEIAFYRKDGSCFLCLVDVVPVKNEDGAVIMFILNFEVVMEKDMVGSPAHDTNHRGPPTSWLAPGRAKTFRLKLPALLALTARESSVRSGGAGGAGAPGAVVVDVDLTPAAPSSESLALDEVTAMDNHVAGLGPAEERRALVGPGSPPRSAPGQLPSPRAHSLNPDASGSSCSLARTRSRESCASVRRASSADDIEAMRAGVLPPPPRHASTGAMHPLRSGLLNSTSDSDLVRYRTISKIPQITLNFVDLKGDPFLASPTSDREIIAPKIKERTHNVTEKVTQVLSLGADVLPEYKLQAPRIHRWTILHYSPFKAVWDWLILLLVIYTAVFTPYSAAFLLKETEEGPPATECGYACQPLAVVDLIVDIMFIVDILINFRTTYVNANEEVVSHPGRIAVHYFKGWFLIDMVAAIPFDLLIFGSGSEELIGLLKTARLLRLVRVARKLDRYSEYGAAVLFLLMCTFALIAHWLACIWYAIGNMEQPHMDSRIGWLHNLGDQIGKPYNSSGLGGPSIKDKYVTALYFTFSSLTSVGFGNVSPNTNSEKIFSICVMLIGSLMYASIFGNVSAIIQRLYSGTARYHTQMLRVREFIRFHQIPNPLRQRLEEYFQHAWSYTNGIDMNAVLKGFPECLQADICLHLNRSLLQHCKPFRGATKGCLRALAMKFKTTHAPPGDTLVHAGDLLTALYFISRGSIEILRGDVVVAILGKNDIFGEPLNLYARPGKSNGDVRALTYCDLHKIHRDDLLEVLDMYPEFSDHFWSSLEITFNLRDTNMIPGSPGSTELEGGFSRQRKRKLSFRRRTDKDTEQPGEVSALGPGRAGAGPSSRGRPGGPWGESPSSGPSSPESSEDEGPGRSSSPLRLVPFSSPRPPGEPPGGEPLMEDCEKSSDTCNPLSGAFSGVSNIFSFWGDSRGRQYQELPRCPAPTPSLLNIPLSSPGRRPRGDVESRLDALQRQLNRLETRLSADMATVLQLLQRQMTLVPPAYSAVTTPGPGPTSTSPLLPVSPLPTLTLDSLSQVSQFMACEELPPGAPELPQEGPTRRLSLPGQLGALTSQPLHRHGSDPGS
row,Compound,"hERG current change (%, negative = inhibition) at 10uM"
1,CCCN(CC1CC1)C(=O)CCc1nnc(C(OC)c2ccccc2)o1 (stereo not drawn),-4.58%
2,COc1cc(OC)c(CN2CCCCCCC2)cc1Br,-22.4%
3,O=C(CCCN1C(=O)CCC1=O)Nc1ccc(Cl)c(C(F)(F)F)c1,-18.8%
4,Cl.O=C(O)C1CCN(Cc2ccccn2)CC1,16.2%
5,O=C(CC1C(=O)NCCN1Cc1ccoc1)NCCc1ccc(Cl)cc1 (stereo not drawn),-53.7%
6,N#Cc1cc([N+](=O)[O-])cnc1N(CCO)CCO,-1.1%
7,Cc1cc(C)nc(N2Cc3ccccc3C2=N)n1,-56%
8,COC(=O)CN1C(=S)N(c2ccc(OC)cc2)C(=O)/C1=C/c1cccs1,34%
9,N#Cc1cccc(Nc2c3c(nc4ccccc24)CCCC3)c1,-74.8%
10,CN(C)CCNc1oc(-c2ccccc2Cl)nc1S(=O)(=O)c1ccccc1,-35.7%
11,O=C(Cc1ccccc1)NCc1nc2ccccc2[nH]1,-6.31%
12,Cc1ccc(N2CC(C(=O)N3CCN(c4ccccc4)CC3)CC2=O)cc1 (stereo not drawn),-17.6%
13,COCCn1c(=O)c2c(nc3n2CC(C)CN3CCc2ccccc2)n(C)c1=O (stereo not drawn),-56.6%
14,Nc1nc(Cn2nnc(-c3ccccc3Cl)n2)nc(N2CCOCC2)n1,-54.4%
15,CCCC1=NN2C(=N)/C(=C\c3cc(C)n(-c4cc(C)cc(C)c4)c3C)C(=O)N=C2S1,-10.4%
16,CN1CCN(C(CNC(=O)c2ccc(Br)o2)c2ccc(F)cc2)CC1 (stereo not drawn),-17.5%
17,COc1ccccc1NC(=S)N(Cc1ccc(C)cc1)Cc1ccccn1,-39.1%
18,CN(C)CCCN1C(=O)c2cccc3cccc(c23)C1=O,-16%
19,Cc1ccccc1NC1=NS(=O)(=O)c2ccccc21,4.25%
20,CCC(O)CNc1nc(SC)nc2sc3c(c12)CCN(C)C3 (stereo not drawn),0.847%
21,Cc1cccc(OCC(=O)Nc2cccc(C(=O)NCC(C)C)c2)c1,-17.4%
22,CC(C)(C)n1cnc2cc(NCc3ccccc3O)ccc21,-10.1%
23,CCCCCCCCCC[n+]1cccc(C(=O)N(CC)CC)c1.[Br-],-0.215%

row,Compound,"hERG current change (%, negative = inhibition) at 10uM"
1,OC(COc1cccc2ccccc12)CN1CCN(c2cccc(Cl)c2)CC1 (stereo not drawn),1.82%
2,Cc1cc(C)cc(NC(=S)N(C)C)c1,-5.83%
3,Nc1nc(Nc2ccccc2)nc(NC2CCCCC2)c1[N+](=O)[O-],18.9%
4,Cc1ccccc1OCc1nc2ccccc2c(=O)n1/N=C/c1cn[nH]c1-c1ccc(Br)cc1,15.8%
5,CCN(CC(=O)NCc1ccc(F)cc1)C(=O)c1oc2ccccc2c1C,-43.9%
6,CCN(CC(=O)NCc1ccc(Cl)cc1)C(=O)c1cc(S(=O)(=O)NCc2ccccc2)ccc1C,-25.6%
7,O=C(CN1C(=O)NC2(CCc3ccccc32)C1=O)NCc1ccccc1Cl (stereo not drawn),7.01%
8,C/C(=N/NC(=O)c1cc(-c2ccccc2)nc2c(Cl)cccc12)c1cccnc1,26.1%
9,Cc1ccc2nc(-c3ccc(NS(=O)(=O)c4ccc(F)c(F)c4)cc3)sc2c1,23.3%
10,CCN1CCN(C(=O)/C=C/c2ccc([N+](=O)[O-])cc2)CC1,-64.2%
11,Cc1cc(Cl)ccc1OCCCC(=O)N1CCN(C)CC1,-30%
12,CC(C)Cn1c(N)c(C(=O)COC(=O)c2cc(-c3ccccc3)nc3ccccc23)c(=O)n(C)c1=O,-8.18%
13,CC(C)c1ccc(S(=O)(=O)N2CCN(C(=O)C3CCN(C(=O)c4ccc(F)cc4)CC3)CC2)cc1,-53.7%
14,O=C1CCc2cc(S(=O)(=O)N3CCC(C(=O)NCc4ccccc4Cl)CC3)ccc2N1,4.83%
15,Cc1ccc(CNc2nc(C)c(C(=O)N(C)C)s2)cc1,4.98%
16,Cc1cccn2c(=O)c3cc(C(=O)NCC4CCCO4)c(=N)n(Cc4ccc(F)cc4)c3nc12 (stereo not drawn),-75.7%
17,CN(C)CCCN1c2ccc([N+](=O)[O-])cc2CCc2cc([N+](=O)[O-])ccc21,-50.3%
18,COCCNC(=O)CN1CCC(n2c(C)nc3cc(C(F)(F)F)ccc32)CC1,-25.6%
19,O=C(NCCCN1CCOCC1)C1Nc2ccc(OC(F)(F)F)cc2C2C=CCC12 (stereo not drawn),-18.9%
20,COc1ccc2cc(Br)ccc2c1CC(=O)NC(C)(C)C,17.3%
21,CC(C)(C)OC(=O)N1CCC(c2c(C(=O)NCC3CCN(C4CCCC4)C3)cnn2-c2ccc(F)cc2)CC1 (stereo not drawn),-50.5%
22,NC(=O)c1sc2nc(-c3ccccc3)ccc2c1N,18.7%
